The list is not random: actives were taken first. Their share in the collection is about 5.8%.
Gal4-VP16 FLuc: VP16 counterscreen qHTS for inhibitors of ROR gamma transcriptional activity. Drosophila S2 Gal4-VP16 UAS-luciferase, luminescence, 20 h. 310,000 compounds, 3.5% hits. Potency, µM (doses to about 53.6 µM), without a hit: top-dose activity, negative = inhibition, actives largely listed as inhibitors. AID 2546, 2010;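 note: Gal4-VP16 expression switched on by copper sulfate through the metallothionein promoter; potency is the fitted concentration of half-maximal effect; % is set by controls: 0 for no effect and ±100 for the full control effect; nearly all actives have a fitted effect of over 50% in size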
TRPV1 ag: HTS Assay for Compounds that Act as Agonists of the Vanilloid Receptor 1; Transient receptor potential cation channel subfamily V member 1 (Homo sapiens), Q8NER1; TRPV1-expressing cells, Fluo-8 calcium influx, agonist mode; activation, % at 8.33 µM; 320,000 compounds, 0.19% hits; AID 540275, 2011; in the data active = activation above about 80%; inconclusive = between about 30% and that limit; note: 0% is about no effect
Target sequence (Q8NER1 whole entry, looked up): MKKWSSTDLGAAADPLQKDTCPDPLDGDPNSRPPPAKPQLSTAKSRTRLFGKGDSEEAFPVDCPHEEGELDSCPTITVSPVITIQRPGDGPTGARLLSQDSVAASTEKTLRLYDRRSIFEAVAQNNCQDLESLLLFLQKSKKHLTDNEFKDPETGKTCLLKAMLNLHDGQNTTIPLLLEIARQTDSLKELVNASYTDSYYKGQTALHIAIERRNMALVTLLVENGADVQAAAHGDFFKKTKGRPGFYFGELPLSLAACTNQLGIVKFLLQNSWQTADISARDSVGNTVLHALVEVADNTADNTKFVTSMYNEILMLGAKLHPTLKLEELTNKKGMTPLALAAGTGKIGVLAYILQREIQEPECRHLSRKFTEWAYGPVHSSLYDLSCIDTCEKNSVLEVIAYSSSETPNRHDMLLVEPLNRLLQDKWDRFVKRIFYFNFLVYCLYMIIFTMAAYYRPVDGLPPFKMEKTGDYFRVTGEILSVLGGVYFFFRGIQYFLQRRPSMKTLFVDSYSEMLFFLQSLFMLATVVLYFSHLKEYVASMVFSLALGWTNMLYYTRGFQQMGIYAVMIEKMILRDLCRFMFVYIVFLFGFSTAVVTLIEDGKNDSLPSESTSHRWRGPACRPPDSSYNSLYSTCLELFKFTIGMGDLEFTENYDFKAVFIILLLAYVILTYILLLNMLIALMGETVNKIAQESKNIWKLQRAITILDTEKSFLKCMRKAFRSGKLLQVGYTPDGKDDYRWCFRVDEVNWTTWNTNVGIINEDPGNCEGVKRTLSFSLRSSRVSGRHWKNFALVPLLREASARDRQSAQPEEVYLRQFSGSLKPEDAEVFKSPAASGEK
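Cells expressing TRPV1 were dye-loaded with Fluo-8 and read kinetically: 10 s baseline, 3 min after compound (agonist portion), then 2 min after EC20 capsaicin (allosteric enhancer portion). Calcium-bound dye fluorescence at 480/520 nm.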
RORg inh: qHTS for inhibitors of ROR gamma transcriptional activity. AID 2551, 2010. 310,000 compounds, 5.4% hits. Drosophila S2 Gal4-RORgamma UAS-luciferase reporter, 20 h. Potency, µM (series often up to 53.6 µM), for the others: at the top dose activity change, negative = inhibition, actives largely listed as inhibitors; note: potency is the fitted concentration of half-maximal effect; % is set by controls: 0 for no effect and ±100 for the full control effect; nearly all actives have a fitted effect of over 60% in size
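In this cell-based reporter format, copper sulfate (700 uM final) drives Gal4–ROR gamma fusion expression from a metallothionein promoter in Drosophila Schneider cells; compounds preincubated 1 hr, reporter read after 20 hr at ambient temperature.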
TRPV1 potentiator: HTS Assay for Compounds that Act as Potentiators of the Vanilloid Receptor 1 | Transient receptor potential cation channel subfamily V member 1 (Homo sapiens), Q8NER1 | TRPV1-expressing cells, Fluo-8 calcium influx, capsaicin EC20 potentiation | potentiation, % at 8.33 µM | 320,000 compounds, 0.02% hits; in the data active = potentiation above about 80%; inconclusive = between about 30% and that limit; note: 0% is about no effect
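Fluo-8 calcium influx in TRPV1-expressing cells, kinetic read (ex 480/em 520 nm). Compound added and read 3 min for agonist activity, followed by capsaicin at EC20 final and 2 min further read for enhancement.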
uPA surface inh: qHTS for Inhibitors of Cell Surface uPA Generation; Potency, µM (highest dose often 38.3 µM), inactives show top-dose activity change, negative = inhibition, most hits filed as inhibitors; 330,000 compounds, 0.31% hits; cell surface uPA generation assay, qHTS; AID 540303, 2011; active = well fitted inhibition curve with a large enough effect; inconclusive = small, poorly fitted or top-dose-only effect; inactive = no such curve, though single readings can be large or run the other way; tested in mouse RAW 264.7 cells; note: potency is the fitted concentration of half-maximal effect; % is set by controls: 0 for no effect and ±100 for the full control effect; nearly all actives have a fitted effect of over 55% in size
* marks the source's active call; other numbers are inactive results; u = inconclusive; x = no result shown. Unless noted, calls come from the whole dose curve; as a rule, active = well fitted curve in the direction sought with a large enough effect; inconclusive = small, poorly fitted or top-dose-only effect, or another doubt; inactive = no such curve, though single readings can be large; an effect the other way counts as inactive or inconclusive.

SMILES	Gal4-VP16 FLuc	TRPV1 ag	RORg inh	TRPV1 potentiator	uPA surface inh
O=C(CCN1C(=O)c2ccccc2C1=O)Nc1cccc(O)c1	0%	u	-9%	-28	12%
CCCn1c(N2CCN(C(=O)NCc3ccccc3)CC2)nc2ccccc21	3%	u	17%	-19	-1%
O=C(CCCC[C@@H]1SC[C@H]2NC(=O)N[C@H]12)Nc1ccc(C(=O)O)cc1	-9%	x	6%	x	x
COc1ccccc1NC(=S)NCc1ccccn1	u	1	u	-1	-3%
CCS(=O)(=O)c1ncc(Cl)c(C(=O)Nc2ccc(C)cc2)n1	2µM*	1	5µM*	4	-14%
Cc1cccc2sc(NNC(=O)c3ccc(S(=O)(=O)N4CCc5ccccc5C4)cc3)nc12	u	1	-32%	7	u
Cc1noc(C)c1-c1nc(NCc2cccs2)c2ccccc2n1	-11%	x	-27%	x	x
O=C(Nc1ccc(Cl)c(Cl)c1)Nc1nnc(CC2=CCCCC2)s1	13µM*	-1	u	3	15%
O=C(O)c1ccccc1NC(=O)c1cc2ccccc2oc1=O	u	-1	13µM*	-4	u
O=C(Nc1nncs1)C1CC(=O)N(C2CCCC2)C1 (stereo not drawn)	-2%	3	-35%	-2	-13%
CCN1CCCC(Sc2nc3c([nH]2)c(=S)n(C)c(=O)n3C)C1 (stereo not drawn)	6.3µM*	-2	4µM*	7	0%
COc1ccc(N=C2S/C(=C\c3ccc(N4CCOCC4)o3)C(=O)N2CCc2c[nH]c3ccccc23)cc1	5µM*	8	6.3µM*	19	x
O=C(Oc1ccc(Cl)c2cccnc12)c1ccco1	1.6µM*	-4	0.89µM*	5	-5%
COc1ccc(NC(=O)c2ccc(S(=O)(=O)N(C)C)cc2)cc1OC	-1%	8	-2%	-8	-3%
COc1ccc(-c2cn3cc(C)ccc3n2)cc1Br	7.1µM*	u	u	-13	-20%
O=C(NNC(=O)c1cc2cc(Br)ccc2oc1=O)c1ccc(O)cc1O	u	10	10µM*	-6	6%
Cc1ccc2nc(NC(=O)C3CC3C)sc2c1 (stereo not drawn)	-13%	u	7.1µM*	1	-7%
COc1cccc(NC(=S)NCc2ccc3c(c2)cc(C)n3C)c1	u	26	4.5µM*	-1	56%
C=CCn1c(-c2csc(-c3ccc(OC)c(OC)c3)n2)n[nH]c1=S	u	1	2µM*	27	-15%
CCOc1cc(/C=C2\CN(C)C/C(=C\c3ccc(O)c(OCC)c3)C2=O)ccc1O	u	-2	u	-21	-16%
CCN(CC)c1c([N+](=O)[O-])ncn1C	1%	0	16%	3	-3%
Cc1ccc(C2(c3noc(CN(C)Cc4cccnc4)n3)CCCC2)cc1	13µM*	u	u	-10	-4%
CC(/C=N/n1c(-c2ccccn2)n[nH]c1=S)=C\c1ccccc1	-9%	4	3.5µM*	-2	-2%
COCCCNC(=O)C1CCC(=O)N(c2ccc3c(c2)OCO3)C1c1ccc(OC)cc1 (stereo not drawn)	-2%	2	3%	-8	-13%
Cc1[nH]n(-c2ccccc2)c(=O)c1C=Nc1ccc(S(=O)(=O)NC(N)=O)cc1	-20%	3	-10%	0	-20%
Cc1ccc(OCCNC(=O)c2cncc(Br)c2)cc1C	-2%	u	19%	3	-4%
Cc1ccc(C)c(NC(=S)N2CCN(CCO)CC2)c1	-9%	-1	-7%	3	2%
CCC/C=C(\CCC)C(NS(=O)(=O)c1ccc(C(F)(F)F)cc1)c1ccc(C(=O)OC)cc1 (stereo not drawn)	u	x	39%	x	x
